LANA DNA inh: KSHV C-LANA DNA binding inhibition. MBP-C-LANA/FAM-LBS DNA binding, fluorescence polarization. inhibition, % at 9 µM. 340,000 tested, 0.078% active;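 active means highest replicate inhibition at or above 60% at 9 µM, even if other replicates fall short; inactive means all replicates below 60% inhibition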;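 further: 0% = neutral control wells and 100% = 4 µM acridine orange control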
RTF Ca sens inh: cardiac RTF calcium desensitization. P19429+P45379. IANBD-labeled cardiac RTF, Ca2+ fluorescence. inhibition, % at 7.15 µM. 340,000 tested, 0.12% active;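 active means inhibition above the mean inhibition of all tested compounds plus 3 SD, cut at about 17% in these data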;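 further: assay run at fixed EC70 calcium of 1.6 mM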
cardiac RTF act: increases calcium sensitivity of human cardiac regulated thin filaments | P19429+P45379 | IANBD-labeled TnC RTF fluorescence at EC20 calcium; 0% EC20 calcium, 100% full calcium | activation, % at 7.2 µM | 340,000 tested, 0.24% active | AID 493008;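 active means activation above the mean over all tested compounds plus 3 SD, cut at about 30% in these data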;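 further: rise in fluorescence read as greater calcium sensitivity of cardiac thin filaments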
eLon inh: inhibits E. coli Lon protease; P0A9M0; purified E. coli Lon protease, fluorescence polarization; inhibition, % at 7.94 µM; 360,000 tested, 0.42% active; in the data active means inhibition above about 13%, passing the limit was not always enough;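 further: 0% = enzyme with probe and DMSO and 100% = no enzyme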
Keap1-Nrf2 PPI: Keap1-Nrf2 (human) interaction inhibition; Q14145; Keap1 Kelch-Nrf2 peptide fluorescence polarization, 1536-well; inhibition, % at 9.4 µM; 340,000 tested, 0.15% active; AID 504523; in the data active means inhibition above about 12%;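 further: human Keap1 Kelch domain with fluorescein labeled Nrf2 9mer peptide probe; 0% = neutral control wells and 100% = peptide positive control; higher means more block of Keap1 binding to Nrf2 peptide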
Target sequence (Q14145 whole entry, looked up, the tested form may be a part): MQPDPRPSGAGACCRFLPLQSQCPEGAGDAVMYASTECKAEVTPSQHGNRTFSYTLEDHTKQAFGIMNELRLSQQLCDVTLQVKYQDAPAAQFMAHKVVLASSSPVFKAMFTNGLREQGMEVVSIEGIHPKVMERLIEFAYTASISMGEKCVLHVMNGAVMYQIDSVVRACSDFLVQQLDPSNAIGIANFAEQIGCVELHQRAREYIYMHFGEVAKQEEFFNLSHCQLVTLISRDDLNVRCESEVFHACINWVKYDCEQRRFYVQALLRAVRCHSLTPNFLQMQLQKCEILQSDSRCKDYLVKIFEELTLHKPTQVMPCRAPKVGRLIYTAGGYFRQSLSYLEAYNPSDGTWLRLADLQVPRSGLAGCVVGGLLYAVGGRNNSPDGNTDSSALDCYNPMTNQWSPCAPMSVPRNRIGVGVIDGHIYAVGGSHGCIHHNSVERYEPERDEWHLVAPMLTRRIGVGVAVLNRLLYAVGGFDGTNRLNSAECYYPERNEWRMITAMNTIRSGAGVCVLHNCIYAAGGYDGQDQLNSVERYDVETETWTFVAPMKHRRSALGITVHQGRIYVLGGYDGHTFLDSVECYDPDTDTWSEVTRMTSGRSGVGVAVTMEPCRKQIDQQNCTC
RTF Ca inh conf: cardiac RTF calcium sensitivity inhibition, confirmation; shares compounds with RTF Ca sens inh; reconstituted cardiac thin filaments, calcium sensitivity fluorescence; inhibition, % at 7.15 µM; 360 tested, 8% active; AID 504635; in the data active means inhibition above about 18%
* hit, by the source's call; · = no result given; ! = not active in a repeat. Shown are actives, neighbours in structure and some others; about 0.82% of the full set was active somewhere.

SMILES	LANA DNA inh	RTF Ca sens inh	cardiac RTF act	eLon inh	Keap1-Nrf2 PPI	RTF Ca inh conf
CC(=O)Oc1cccc2c1C(=O)C1CC=CC(OC(C)=O)C1C2=O (stereo not given)	-4.1	-5.5	8.7	22.1	-0.9	·
Cc1ccc(CS(=O)Cc2ccc(C(=O)NCc3ccc(OC(C)C)cc3)o2)cc1 (stereo not given)	1.6	27.2*	3.4	9.7	-2.9	-1.2
CCOC(=O)[C@]12CCC=C1N(Cc1ccccc1)C(=O)[C@H](CC(=O)NCc1ccc(OC)c(OC)c1)C2	·	·	·	-6.5	·	·
O=C(O)C1Nc2c(Cl)cc(Cl)cc2C2C=CCC12 (stereo not given)	25.9	55.5*	-39.5	-12.4	4.1	7.4
COc1cc(-c2c(C(C)=O)c(C)nc3c2C(=O)c2ccccc2-3)cc(OC)c1OC	-1.0	1.4	-5.8	-3.3	6.6	·
COCCn1c(N)c(N(Cc2ccccc2)C(=O)COc2ccccc2F)c(=O)[nH]c1=O	2.7	19.4*	-6.0	0.3	-5.0	-5.5
O=C1N=C(N2CCOCC2)S/C1=C/c1ccc(-c2ccc(F)cc2)o1	-1.3	-14.3	5.5	-10.5	-0.8	·
O=C1c2ccccc2C(=O)N1CCN1CCCCC1	0.4	-0.4	-1.3	3.1	2.4	·
CS(=O)(=O)Nc1ccccc1-c1cccc2nccn12	·	·	·	3.0	·	·
O=S(=O)(O)c1cc(O)c2ccc(Nc3ccccc3)cc2c1	92.2*	32.7*	-13.5	6.2	2.6	9.5
CCN1/C(=C/c2ccc3ccccc3[n+]2CC)C=Cc2ccccc21	-10.8	17.4*	-11.6	-6.3	-16.2	5.9
c1cc(CNCC2CCCO2)ccn1 (stereo not given)	-0.1	0.7	4.5	-11.3	-2.2	·
COc1ccccc1CNC(=O)c1ccc(S(=O)(=O)N(C)c2ccccc2)cc1	-0.4	-0.8	-5.2	1.5	-1.8	·
COCCCC/C(=N\OCCN)c1ccc(C(F)(F)F)cc1	-0.7	19.9*!	3.3	-8.2	-3.9	1.9
O=Cc1cc(N=Nc2ccc(S(=O)(=O)O)cc2)ccc1O	0.2	-7.5	-0.4	14.6	-4.4	·
CCCSc1nnc2c(n1)OC(c1cccn1C)N(C(C)=O)c1ccccc1-2 (stereo not given)	-1.9	1.1	-8.1	-6.4	0.5	·
CCCCn1nnnc1C1(C)CCC(=O)N1Cc1ccco1 (stereo not given)	·	·	·	5.5	·	·
Cc1ccc(NC(=O)COC(=O)/C=C/c2cccc(Cl)c2)cc1S(=O)(=O)N1CCOCC1	-2.4	22.4*	1.4	-2.6	0.2	-6.0
O=c1c2cc(Br)ccc2nc2n1CCCCC2	-1.2	5.6	-4.7	-2.7	0.4	·
COc1ccc(C(C)C)cc1-c1cncc(NC(C)=O)n1	·	·	·	5.6	·	·
CCOc1ccc(CN(C)C(=O)c2cccnc2OCC)cc1OC	-0.9	17.9*	-3.1	-6.4	2.4	-0.2
CCn1c(=O)cc(SCC(=O)Nc2cccc(C)n2)c2ccccc21	1.4	18.2*	-4.0	2.8	1.9	-3.5
CCN(CC(=O)Nc1c(F)cccc1F)C(=O)/C=C/c1ccc2ccccc2n1	1.6	20.0*	-10.9	-23.0	2.7	1.8
COc1cc(CC(=O)O)ccc1O	0.1	17.6*	-1.1	4.8	2.1	-3.5
O=C(O)C(Cc1ccccc1)N1C(=O)/C(=C/C=C/c2ccco2)SC1=S (stereo not given)	105.7*	63.7*	-19.5	-3.6	25.8*	27.1*
SMILES	LANA DNA inh	RTF Ca sens inh	cardiac RTF act	eLon inh	Keap1-Nrf2 PPI	RTF Ca inh conf
C[C@H](O)CC(=O)O	-0.1	19.3*!	-8.4	-16.9	-2.7	-3.2
Cc1c(CCOC(=O)C23CC4CC(CC(C)(C4)C2)C3)sc[n+]1CC(=O)c1ccccc1	-0.3	18.6*	2.5	-9.3	-5.4	-5.8
COc1ccc(N(C)C(=O)c2cc3c(s2)-c2ccccc2OC3)c(OC)c1	-1.6	-0.1	-1.6	8.1	-1.5	·
COc1ccccc1OCC(O)COC(N)=O (stereo not given)	3.4	17.6*	-0.8	-3.3	-5.2	2.0
Cc1ccc(CSc2nnc(SCC(=O)N/N=C/C=C/c3ccccc3[N+](=O)[O-])s2)cc1	2.7	21.4*	7.7	13.0	-3.7	-4.9
O=C(CSc1nc2ccccc2n1CCc1ccccc1)c1ccc(O)c(O)c1	14.1	17.8*	-17.1	-5.6	-3.5	10.3

High-throughput results: PubChem, several laboratories
